# In PubChem BioAssay (Tox21):
# Records with an inconclusive call do not appear. Where a call stands in place of a potency, no number is given. Active and inactive are the calls of the source. Unless noted, calls come from the whole dose curve; as a rule, active = well fitted curve in the direction sought with a large enough effect in the repeat runs; inconclusive = weak or mixed curves; inactive = no such curve, though single readings can be large; an effect the other way counts as inactive or inconclusive.
# What was measured:
# [1] = biological target: Thyrotropin receptor (Homo sapiens) (UniProt P16473); assay: qHTS assay to identify small molecule antagonists of the thyroid stimulating hormone receptor (TSHR) signaling pathway (AID 1259385; calls by dose curve; note: nearly all actives have a fitted effect of over 20% in size)
# In short: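 Antagonist mode: compound-treated TSHR-expressing HEK293 cells were stimulated with 1.5 ng/mL TSH (final) in presence of Ro20-1724 for 30 min at RT. HTRF cAMP detection after 1 h; each compound tested at 15 concentrations, triplicate.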
# [2] = qHTS assay to identify small molecule agonists of the estrogen receptor alpha (ER-alpha) signaling pathway in the presence of an antagonist - cell viability counter screen (AID 1259386);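 note: series mostly up to about 92 µM; cells exposed to compounds for 22 h at 37 °C before the viability read; nearly all actives have a fitted effect of over 30% in size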
# In short: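 VM7Luc4E2, stripped-serum pre-culture 5 d; 24hr plating; +ICI-182,780 10.0nM final; cpds 15 conc, 22hr, 37C/5% CO2; CellTiter-Fluor added at 21hr, fluorescence 1hr later.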
# [3] = qHTS assay to identify small molecule antagonists of the TGF-beta/Smad signaling pathway - cell viability counter screen (AID 1346824); note: nearly all actives have a fitted effect of over 50% in size
# In short: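 Cytotoxicity counter-screen run in the same wells as the beta-lactamase Smad reporter read: CellTiter-Glo luminescence after 30 min at room temperature. HEK 293T SBE-bla cells had 5 hr compound exposure at 37 C with TGF-beta1 (0.25 ng/mL stock).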
# [4] = qHTS assay to identify small molecule agonists of the TGF-beta/Smad signaling pathway - cell viability counter screen (AID 1346829); note: top concentration of the series differs between compounds; nearly all actives have a fitted effect of over 45% in size
# In short: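 SBE-bla HEK 293T cells plated overnight, compound exposure 5 hr at 37 C. Viability read in the same wells by CellTiter-Glo luminescence after 30 min at room temperature, following the beta-lactamase read.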
# [5] = qHTS assay to identify small molecule agonists of the TGF-beta/Smad signaling pathway (AID 1346859; active = well fitted activation curve with a large enough effect in the signal ratio in the repeat runs, not every such curve was filed as active; the % refers to the signal ratio; note: series mostly up to about 77 µM)
# In short: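 Screening used HEK 293T SBE-bla cells at 4,000/well. Test agents: 5 hr, 37 C. Detection: FRET substrate, 2 hr RT, then excitation 405 nm with emissions at 460 and 530 nm.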
# [6] = biological target: Thyrotropin-releasing hormone receptor (Homo sapiens) (UniProt P34981); assay: qHTS assay to identify small molecule antagonists of the thyrotropin-releasing hormone receptor (TRHR) signaling pathway (AID 1346877; active = well fitted inhibition curve with a large enough effect in the repeat runs, not every such curve was filed as active; note: series mostly up to about 51 µM)
# In short: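 Intracellular calcium fluorescence, read kinetically every second over 3 min, reports TRH-evoked signalling in HEK293 cells carrying TRHR. Test compounds were added 5 min ahead of a 1 nM TRH challenge.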
# [7] = biological target: Thyrotropin-releasing hormone receptor (Homo sapiens) (UniProt P34981); assay: qHTS assay to identify small molecule agonists of the thyrotropin-releasing hormone receptor (TRHR) signaling pathway (AID 1346891; calls by dose curve; note: series mostly up to about 58 µM)
# In short: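 Readout was intracellular calcium fluorescence in TRHR-Hek293 cells. Cells were incubated 18 h, dye-loaded 2 h at 37 °C, and treated with compound in agonist mode.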
# [8] = Human pregnane X receptor (PXR) small molecule agonists, qHTS cell viability counter screen (AID 1346977); note: nearly all actives have a fitted effect of over 50% in size; note: potency is the fitted concentration of half-maximal effect
# In short: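 In each well, the PXR reporter HepG2 line was checked for viability: CellTiter-Fluor reagent added 23hr post-dosing, fluorescence read after 1hr incubation at 37C.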
# [9] = Caspase-3/7 induction in HepG2 cells by small molecules, qHTS assay (AID 1346978); note: nearly all actives have a fitted effect of over 15% in size; note: potency is the fitted concentration of half-maximal effect
# In short: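 Caspase-3/7 induction was measured by Caspase-Glo 3/7 luminescence (30 min, room temperature) after a 17 hr compound exposure of wild-type HepG2 cells seeded at 2,000 per well and pre-incubated 5 hr.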
# [10] = Caspase-3/7 induction in CHO-K1 cells by small molecules, qHTS cell viability counter screen (AID 1346979); note: nearly all actives have a fitted effect of over 35% in size; note: potency is the fitted concentration of half-maximal effect
# In short: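 Following a 5hr settling period, CHO-K1 cells at 1,500 per well received DMSO-dissolved compounds. Cell viability was quantified 16hr later by CellTiter-Fluor fluorescence, measured after 1hr with reagent at 37C.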
# [11] = Caspase-3/7 induction in CHO-K1 cells by small molecules, qHTS assay (AID 1346980); note: nearly all actives have a fitted effect of over 15% in size
# In short: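 Luminescent Caspase-Glo 3/7 read (30min, room temperature) quantified apoptosis induction. Cells were wild-type CHO-K1, treated with compound for 17hr at 37 C and 5% CO2.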
# [12] = Caspase-3/7 induction in HepG2 cells by small molecules, qHTS cell viability counter screen (AID 1346981); note: nearly all actives have a fitted effect of over 30% in size; note: potency is the fitted concentration of half-maximal effect
# In short: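 HepG2, WT, 2,000 cells/well; 5 hr pre-incubation 37 C/5% CO2; compound pin-transferred from DMSO; 16 hr exposure; CellTiter-Fluor, 1 hr; fluorescence read.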
# [13] = biological target: Nuclear receptor subfamily 1 group I member 2 (Homo sapiens) (UniProt O75469); assay: Human pregnane X receptor (PXR) small molecule agonists, qHTS assay (AID 1346982); note: nearly all actives have a fitted effect of over 35% in size; note: potency is the fitted concentration of half-maximal effect
# In short: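 Luciferase signal from ONE-Glo (30 min, room temperature) measured activation of hPXR-driven CYP3A4 reporter expression in PXR-Luc HepG2 cells treated with compounds for 24 hr at 37 C.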
# [14] = biological target: Cytochrome P450 2D6 (Homo sapiens) (UniProt P10635); assay: Cytochrome P450 Family 2 Subfamily D Member 6 (CYP2D6) small molecule antagonists: luciferase reporter qHTS assay (AID 1671196); note: nearly all actives have a fitted effect of over 50% in size; note: potency is the fitted concentration of half-maximal effect
# In short: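 Read-out is luminescence from luciferin formed by CYP2D6 turnover of a proluciferin substrate, recorded as relative luminescence units. Reactions ran 1 h at room temperature after NADPH regeneration solution was added.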
# [15] = biological target: Progesterone receptor (Homo sapiens) (UniProt P06401); assay: qHTS assay to identify small molecule agonists of the progesterone receptor (PR) signaling pathway (AID 1346784; calls by dose curve; note: nearly all actives have a fitted effect of over 30% in size)
# In short: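 Reporter assay, GripTite PR-UAS-bla HEK 293T cells: 16 hr exposure to DMSO-dissolved compounds at 37C, 5% CO2, in steroid-depleted (2% charcoal-stripped FBS) medium; beta-lactamase measured by FRET fluorescence.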
# [16] = biological target: Progesterone receptor (Homo sapiens) (UniProt P06401); assay: qHTS assay to identify small molecule antagonists of the progesterone receptor (PR) signaling pathway (AID 1346795; active = well fitted inhibition curve with a large enough effect in the signal ratio in the repeat runs, not every such curve was filed as active; the % refers to the signal ratio; note: potency is the fitted concentration of half-maximal effect)
# In short: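 Stimulus R5020 at 1 nM final; cells HEK293T PR-UAS-bla; medium with 2% charcoal-stripped FBS; compound exposure 16 hr at 37C, 5% CO2; detection by FRET beta-lactamase substrate, 2 hr, room temperature.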
# [17] = qHTS assay to identify small molecule antagonists of the progesterone receptor (PR) signaling pathway - cell viability counter screen (AID 1346798); note: nearly all actives have a fitted effect of over 50% in size; note: potency is the fitted concentration of half-maximal effect
# In short: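 In the same plates used for the beta-lactamase readout, cell viability of compound- and R5020-treated PR-UAS-bla HEK293T cells (16 hr, 37C) was assessed by CellTiter-Glo luminescence.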
# [18] = qHTS assay to identify small molecule agonists of the progesterone receptor (PR) signaling pathway - cell viability counter screen (AID 1346799; calls by dose curve; note: nearly all actives have a fitted effect of over 45% in size; note: potency is the fitted concentration of half-maximal effect)
# In short: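 Multiplexed viability read: CellTiter-Glo luminescence, 30 min RT, following LiveBLAzer FRET measurement on PR-UAS-bla HEK293T cells exposed to compounds 16 hr.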
# Sequence of Cytochrome P450 2D6 (Homo sapiens) (P10635 whole entry, looked up): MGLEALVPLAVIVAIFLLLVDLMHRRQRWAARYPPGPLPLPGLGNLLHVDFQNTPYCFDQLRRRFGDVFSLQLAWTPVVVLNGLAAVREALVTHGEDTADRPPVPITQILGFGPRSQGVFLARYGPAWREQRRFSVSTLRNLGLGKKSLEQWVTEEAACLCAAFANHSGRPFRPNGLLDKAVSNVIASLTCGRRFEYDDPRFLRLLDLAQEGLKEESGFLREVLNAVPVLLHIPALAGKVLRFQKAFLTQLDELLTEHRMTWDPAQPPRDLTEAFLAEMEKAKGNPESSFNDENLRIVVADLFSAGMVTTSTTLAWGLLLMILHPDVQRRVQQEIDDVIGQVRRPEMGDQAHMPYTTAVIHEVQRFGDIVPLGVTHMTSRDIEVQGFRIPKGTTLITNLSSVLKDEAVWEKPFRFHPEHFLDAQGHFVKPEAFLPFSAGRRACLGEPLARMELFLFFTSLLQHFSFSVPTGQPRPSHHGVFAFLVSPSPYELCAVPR
# Sequence of Nuclear receptor subfamily 1 group I member 2 (Homo sapiens) (O75469 whole entry, looked up): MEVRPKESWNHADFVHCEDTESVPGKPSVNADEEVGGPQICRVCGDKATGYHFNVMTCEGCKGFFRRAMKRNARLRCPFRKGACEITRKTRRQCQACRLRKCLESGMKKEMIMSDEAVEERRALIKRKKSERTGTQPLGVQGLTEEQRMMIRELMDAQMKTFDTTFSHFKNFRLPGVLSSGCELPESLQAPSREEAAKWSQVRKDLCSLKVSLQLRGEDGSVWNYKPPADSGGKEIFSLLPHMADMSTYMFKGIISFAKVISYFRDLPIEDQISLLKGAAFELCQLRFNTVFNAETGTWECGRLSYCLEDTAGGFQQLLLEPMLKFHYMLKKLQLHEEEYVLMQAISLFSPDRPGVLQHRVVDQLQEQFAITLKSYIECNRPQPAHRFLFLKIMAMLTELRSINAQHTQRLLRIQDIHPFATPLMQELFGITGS
# Sequence of Thyrotropin-releasing hormone receptor (Homo sapiens) (P34981 whole entry, looked up): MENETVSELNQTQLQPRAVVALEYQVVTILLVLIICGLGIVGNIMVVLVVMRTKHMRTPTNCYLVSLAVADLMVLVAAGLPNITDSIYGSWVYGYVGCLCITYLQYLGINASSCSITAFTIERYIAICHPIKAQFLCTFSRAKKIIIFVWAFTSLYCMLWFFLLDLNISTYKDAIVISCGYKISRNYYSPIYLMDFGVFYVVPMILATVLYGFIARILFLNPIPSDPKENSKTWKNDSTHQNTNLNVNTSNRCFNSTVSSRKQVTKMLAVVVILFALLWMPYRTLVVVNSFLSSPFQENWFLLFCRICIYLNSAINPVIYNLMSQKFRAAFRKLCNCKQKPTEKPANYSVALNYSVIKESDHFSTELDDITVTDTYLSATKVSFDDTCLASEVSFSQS
# Sequence of Progesterone receptor (Homo sapiens) (P06401 whole entry, looked up): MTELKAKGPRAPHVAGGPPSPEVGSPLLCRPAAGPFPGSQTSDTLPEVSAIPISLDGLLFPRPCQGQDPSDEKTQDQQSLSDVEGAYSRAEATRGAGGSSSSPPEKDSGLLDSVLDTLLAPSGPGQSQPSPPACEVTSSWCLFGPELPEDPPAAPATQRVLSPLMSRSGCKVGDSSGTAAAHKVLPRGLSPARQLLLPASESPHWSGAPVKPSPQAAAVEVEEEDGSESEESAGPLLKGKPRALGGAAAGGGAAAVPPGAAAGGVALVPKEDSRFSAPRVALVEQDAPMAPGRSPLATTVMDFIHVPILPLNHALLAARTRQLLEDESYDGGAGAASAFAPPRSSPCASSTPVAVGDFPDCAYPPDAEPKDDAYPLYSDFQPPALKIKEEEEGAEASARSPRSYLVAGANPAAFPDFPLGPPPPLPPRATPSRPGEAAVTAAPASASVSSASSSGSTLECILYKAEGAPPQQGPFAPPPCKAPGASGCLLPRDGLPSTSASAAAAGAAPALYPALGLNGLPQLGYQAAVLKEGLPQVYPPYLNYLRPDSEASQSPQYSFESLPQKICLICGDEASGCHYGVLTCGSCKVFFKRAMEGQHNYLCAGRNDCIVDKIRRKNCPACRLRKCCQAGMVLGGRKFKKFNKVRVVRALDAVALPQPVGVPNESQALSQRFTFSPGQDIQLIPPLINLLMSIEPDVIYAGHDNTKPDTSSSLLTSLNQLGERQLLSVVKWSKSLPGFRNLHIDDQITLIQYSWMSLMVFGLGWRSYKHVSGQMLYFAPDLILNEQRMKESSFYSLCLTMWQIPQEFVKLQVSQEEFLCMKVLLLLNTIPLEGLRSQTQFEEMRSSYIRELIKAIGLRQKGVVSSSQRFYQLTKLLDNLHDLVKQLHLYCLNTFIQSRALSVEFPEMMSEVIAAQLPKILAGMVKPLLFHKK
# Sequence of Thyrotropin receptor (Homo sapiens) (P16473 whole entry, looked up): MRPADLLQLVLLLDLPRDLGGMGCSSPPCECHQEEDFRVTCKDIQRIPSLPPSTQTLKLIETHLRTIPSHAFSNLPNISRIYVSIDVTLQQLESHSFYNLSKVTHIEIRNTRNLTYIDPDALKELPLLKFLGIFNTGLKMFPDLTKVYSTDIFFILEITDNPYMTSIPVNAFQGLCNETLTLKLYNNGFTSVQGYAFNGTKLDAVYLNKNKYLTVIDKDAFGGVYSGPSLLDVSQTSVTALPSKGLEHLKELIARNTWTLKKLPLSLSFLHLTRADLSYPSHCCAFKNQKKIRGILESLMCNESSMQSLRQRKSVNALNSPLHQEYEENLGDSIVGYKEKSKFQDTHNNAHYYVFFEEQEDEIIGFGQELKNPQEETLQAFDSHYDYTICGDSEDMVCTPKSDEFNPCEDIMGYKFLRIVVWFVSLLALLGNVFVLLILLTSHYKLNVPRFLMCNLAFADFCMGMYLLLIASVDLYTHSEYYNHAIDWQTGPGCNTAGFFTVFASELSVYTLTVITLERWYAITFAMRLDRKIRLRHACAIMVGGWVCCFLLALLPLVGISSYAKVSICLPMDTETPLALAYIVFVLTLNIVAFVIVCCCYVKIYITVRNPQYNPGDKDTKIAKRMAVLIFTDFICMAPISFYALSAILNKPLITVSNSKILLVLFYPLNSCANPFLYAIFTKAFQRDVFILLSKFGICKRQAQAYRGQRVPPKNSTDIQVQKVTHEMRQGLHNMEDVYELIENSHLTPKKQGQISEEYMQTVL
Compound,Potency [1],Potency [2],outcome [3],Potency [4],Potency [5],outcome [6],outcome [7],Potency [8],Potency [9],Potency [10],outcome [11],Potency [12],Potency [13],Potency [14],Potency [15],Potency [16],Potency [17],Potency [18]
c1ccc(CCCc2ccncc2)cc1,inactive,inactive,inactive,inactive,inactive,inactive,inactive,inactive,inactive,inactive,inactive,inactive,30.6 µM (active),4.48 µM (active),,,,
Nc1ccc(N=Nc2ccc(N)cc2)cc1,inactive,,inactive,inactive,inactive,inactive,inactive,21.7 µM (active),inactive,24.3 µM (active),inactive,27.3 µM (active),inactive,inactive,inactive,inactive,inactive,inactive
Oc1ccc2c(c1)Cc1ccccc1-2,inactive,inactive,inactive,,inactive,inactive,inactive,inactive,inactive,,inactive,inactive,30.6 µM (active),inactive,inactive,,inactive,
COC(=O)Nc1nc2ccc(C(=O)C3CC3)cc2[nH]1,inactive,inactive,inactive,inactive,inactive,,,inactive,inactive,,inactive,inactive,8.41 µM (active),inactive,inactive,,,
O[C@@H](CNC[C@H](O)[C@H]1CCc2cc(F)ccc2O1)[C@@H]1CCc2cc(F)ccc2O1,inactive,inactive,inactive,inactive,inactive,,,29.8 µM (active),33.5 µM (active),,,,inactive,0.275 µM (active),,26.6 µM (active),29.8 µM (active),29.8 µM (active)
CC(C)OC(=O)c1ccccc1C(=O)OC(C)C,inactive,inactive,inactive,inactive,inactive,inactive,inactive,inactive,inactive,inactive,,inactive,inactive,inactive,,,61.1 µM (active),43.3 µM (active)
CCCCCCCCCCCSCC(=O)O,inactive,inactive,inactive,inactive,inactive,inactive,inactive,inactive,inactive,inactive,inactive,inactive,inactive,31.7 µM (active),,,inactive,21.7 µM (active)
O=C1OC(=O)c2c(Br)c(Br)c(Br)c(Br)c21,inactive,inactive,inactive,,inactive,inactive,inactive,inactive,,,inactive,inactive,inactive,inactive,inactive,,inactive,inactive
